We go through 27 compounds from PubChem BioAssay AID1508649 (National Center for Advancing Translational Sciences (NCATS), 2021).

The whole screen tested about 43,000 compounds, of which about 830 (1.9%) were called active. Where a call stands in place of a potency, no number is given. About 30% were inconclusive and are not listed. How the source made its calls: active means clear falling dose curves in both reporters; inconclusive means both reporters move, but less clearly or upward; inactive means either reporter flat; the % is the NLuc reporter signal. Many of the other results were omitted from the sample, so actives are more common in it than they were.
Potency means the concentration at half of the fitted maximal effect.

This test can be described thus: Cell-based coincidence reporter assay to measure PMP22 gene transcription in S16 Pmp22-F2sN cells - Primary screen. Particulars: S16 Pmp22-F2sN Schwann cells (luciferase reporters placed in the Pmp22 gene), FLuc/NLuc coincidence luminescence, 24 h; series mostly up to 57.5 µM. From the text:
Assay Provider: Jim Inglese Ph.D. National Center for Advancing Translational Science, National Institutes of Health, Rockville, MD CMT is a heterogeneous group of neurological disorders that affect approximately 1 in 2,500 people. In particular, the most common form of CMT, CMT1A is genetically linked to the duplication of the PMP22 gene which leads to Schwann cell overexpression, thus manifesting itself as a typical case of dose-sensitive diseases. To identify small molecule compounds that can mediate the expression of PMP22 we developed a phenotypic assay screening strategy by utilizing genome editing techniques to construct Schwann cell lines containing novel reporter technology to monitor the transcriptional or translational regulation of PMP22. For high sensitivity we use a bioluminescent reporter system embedded in the 3' UTR of the PMP22 gene (S16(c9) Pmp22-F2sN) to identify compounds that inhibit gene expression. […] We can further discriminate the effect of all transcriptionally active molecules on PMP22 translation or stability with an assay that incorporates a short NLuc peptide (HiBiT) at the C-terminus of expressed PMP22 (S16(f8) PMP22-HiBiT) allowing alpha complementation and luminescence detection of membrane-associated PMP22 protein. These assays were screened against the NCATS Sytravon Library Collection. Miniaturization of these assays to 1536-well plate format for quantitative high throughput screening (qHTS) yielded rich data sets immediately from the qHTS assay (S16(c9) Pmp22-F2sN), when compared with data from a cell viability assay (Cell TiterGlo) to identify compounds that decreased the output signals through cellular toxicity to streamline the selection process of actives for subsequent characterization using the HiBiT assay (S16(f8) PMP22-HiBiT).
Cell-based coincidence reporter assay to measure PMP22 gene transcription in S16 Pmp22-F2sN cells PROTOCOL TABLE (format as described by Inglese J, Shamu CE and Guy RK. 2007) SEQUENCE No. (e.g., 1, 2, 3, etc.); […] (e.g., Cells, Incubation, Reagent, etc.); VALUE and DESCRIPTION. 1. Cells. Add 500-1,000 cells in 4 uL in growth media (DMEM High Glucose, No Phenol Red media + 10% heat-inactivated FBS + 1% Pen/Strep supplemented media) per well into Greiner 1536-well white/solid bottom high base, TC-treated plates. 2. Compounds. Library compounds and controls added at 23nL per well, transferred by Pin Tool. 3. Incubation. Incubate plates at 37C, 5% CO2, 95% RH for 24 h. 4. Reagent. Add 3.5uL Nano-Glo Dual-Luciferase Reporter Assay System reagent 1: Lysis and FLuc reagent per well of Greiner 1536-well plates. 5. Incubation. Incubate plates at room temperature for 10 min., protect from light. 6. Detector. FLuc luminescence measured using CCD-based camera (Viewlux). 7. Reagent. Add 3.5uL Nano-Glo Dual-Luciferase Reporter Assay System reagent 2: Stop&Glo reagent per well of Greiner 1536-well plates. 8. Incubation. Incubate plates at room temperature for 10 min., protect from light. 9. Detector. NLuc luminescence measured using CCD-based camera (Viewlux). NOTES (numbers refer to Sequence numbers above; values are from representative experiments) 6. Luminescence Read #1 (FLuc): Clear filter; Exposure = 10 sec, Gain = High, Speed = Slow, Binning = 2X 9. Luminescence Read #2 (NLuc): Clear filter; Exposure = 1 sec, Gain = High, Speed = Slow, Binning = 2X REFERENCES: 1. Inglese J, Shamu CE and Guy RK, Reporting data from high throughput screening of small molecule libraries, Nature Chemical Biology, 2007, 3(8): 438-441. doi.org/10.1038/nchembio0807-438 2. Yasgar A, Shinn P, Jadhav A, Auld DS, Michael S, Zheng W, Austin CP, Inglese J and Simeonov A, Compound Management for Quantitative High-Throughput Screening. J. Assoc. Lab. Auto., 2008, 13: 79-89. doi: 10.1016/j.jala.2007.12.004
As to `COc1ccc(OC)c(CNC(=O)Cn2nc(C)c3c(C)n(-c4ccccc4)nc3c2=O)c1`, the Potency result is “inactive”.
For the compound `COc1ccc(N2CCN(C(=O)c3c(C)oc4nc(C)nc(N5CCCC5)c34)CC2)cc1`, the Potency result is “inactive”.
Consider `COc1ccccc1-c1cc2nc(C)c(CCC(=O)O)c(C)n2n1`, for which the Potency result was “inactive”.
As to `COc1ccccc1-c1cc(C(F)(F)F)nc(S(=O)(=O)CCCC(=O)Nc2ccc(F)cc2F)n1`, the Potency is 11.3 µM (active).
In the case of `CC(CNC(=O)c1nnc(Cc2cccc(F)c2)o1)c1ccccc1` (configuration not stated), the Potency result is “inactive”.
For `COc1cccc(C(=O)NC2(C(F)(F)F)C(=O)Nc3c2c(=O)[nH]c(=O)n3-c2ccc(C)cc2)c1` (configuration not stated), the Potency result was “inactive”.
Regarding `COc1ccc(Cn2ccnc2SCC(=O)Nc2ccc3c(c2)OCO3)cc1`, the Potency entry was “inactive”.
Regarding `Cc1ccccc1CNC(=O)Cn1c(C)c2cnn(-c3ccccc3)c(=O)c2c1C`, the Potency entry is “inactive”.
`CCCS(=O)(=O)c1ncc(Cl)c(C(=O)Nc2scc(-c3ccccc3)c2C(=O)OCC)n1`: the Potency is 5.97 µM (active).
For the compound `CCOC(=O)c1cccc(NC(=O)c2cc(CN3CCCC3)on2)c1`, the Potency entry is “inactive”.
Consider `O=C(c1ccc2c(c1)N(Cc1ccccc1F)C(=O)c1ccccc1S2(=O)=O)N1CCOCC1`, for which the Potency result was “inactive”.
Regarding `Cc1c(Cl)cccc1NC(=O)N1CCN(C(=O)c2nsc3ccccc23)CC1`, the Potency result was “inactive”.
For `COc1ccccc1CNC(=O)Cn1nc(C)c2nn(-c3ccc(Cl)cc3)c(C)c2c1=O` the value was “inactive”; for `CCC1=Nc2cc(C(=O)NCCCOC(C)C)ccc2Sc2ccc(C)cc21`, 8.54 µM (active).
On to `CCOc1ccc(NC(=O)C2CCN(S(=O)(=O)c3cc(-c4noc(C)n4)ccc3C)CC2)cc1`, for which the Potency result is “inactive”.
Take `Cc1ccc(Nc2c(-c3ccc(C)s3)nc3ccccn23)cc1`: the Potency result is “inactive”.
Turning to `O=C(c1ccc(C(F)(F)F)cc1)N1CCC(c2nc(-c3ccc(S(=O)(=O)N4CCCC4)cc3)no2)CC1`, the Potency was 14.2 µM (active).
In the case of `CCn1c(C(=O)Nc2cc(Cl)ccc2C)cc2sc(Cl)cc21`, the Potency entry is “inactive”.
With `CC(=O)N1CCCc2cc(S(=O)(=O)N3CCCC(C(=O)N4CCN(c5cccc(Cl)c5)CC4)C3)ccc21` (configuration not stated), the Potency is 10 µM (active).
For `COc1cccc(CNC(=O)c2nnn(CC(=O)Nc3cc(Cl)ccc3C)c2N)c1` the value was “inactive”; for `CCOc1ccccc1NC(=O)Cn1nnc(C(=O)Nc2ccc(C)c(C)c2)c1N`, “inactive”; for `CCOc1ccc(N(CC)C(=O)c2noc3c2COc2ccc(C)cc2-3)cc1`, “inactive”.
For `Cc1nc2ccc(S(=O)(=O)NC(C(=O)NCc3ccccc3Cl)C(C)C)cc2s1` (configuration not stated) the value was “inactive”; for `CC1CCN(CCCNC(=O)CN2C(=O)CSc3ccc(S(=O)(=O)N4CCCCC4)cc32)CC1`, “inactive”; for `O=C(C1COc2ccccc2O1)N(Cc1cccnc1)c1nc2c(F)cc(F)cc2s1` (configuration not stated), “inactive”.
For `COc1ccc(NC(C)=O)cc1NC(=O)CN1CCN(c2ccc(F)cc2)CC1`, the Potency entry is “inactive”.
Take `Cc1cccc(C2CC(=O)Oc3c2c(=O)n(C)c2ccccc32)c1` (configuration not stated): the Potency entry is “inactive”.
